Results from ChEMBL document CHEMBL1201862, “PubChem BioAssay data set” (2004).
Screen size: about 15,000 sequences; about 620 (4.1%) were called active. Rule as the data show it: active = GI50 up to about 1.1 µM and inactive = higher. The list is a sample of the results. Measured potencies and affinities stand elsewhere.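 Following 48 hours of exposure in 96-well plates, responses at five concentrations were used to interpolate endpoints linearly. GI50 is the concentration that inhibits growth by half.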

system: M19-MEL; experiment: NCI tumour cell line growth inhibition, 48 h

| Substance | GI50 [nM] |
| --- | --- |
| [Bis(aminomethyl)ethylmethylsilane]tetrachloroplatinum(IV), CHEMBL2146192 | 1520 |
| mu-(1,7-nanodiamine-N,N')bis-(cis-aminedichloroplatimum (II)), CHEMBL2146215 | 1360 |
| [Bis(aminomethyl)pentamethylenesilane]dichloropaltinum(II), CHEMBL2146202 | 5380 |
| [Bis(aminomethyl)tetramethylenesilane]dichloropaltinum(II), CHEMBL2146205 | 19300 |
| [Bis(aminomethyl)tetramethylenesilane]tetrachloropaltinum(IV), CHEMBL2146189 | 2830 |
| [Bis(aminomethyl)dimethylsilane]dichloroplatinum (II), CHEMBL2146201 | 15200 |
| cis-Bis[[(trimethylsilyl)methyl]amino]tetrachloroplatinum(IV), CHEMBL2146191 | 3370 |
| [Bis(aminomethyl)diethylsilane]tetrachloroplatinum(IV), CHEMBL2146203 | 2030 |
| [Bis(aminomethyl)pentamethylenesilane]tetrachloropaltinum(IV), CHEMBL2146204 | 2240 |
| [Bis(aminomethyl)dimethylsilane]tetrachloroplatinum(IV), CHEMBL2146190 | 3120 |
